Tb PYK inh: T. brucei pyruvate kinase inhibition; Q57TT1; TbPYK enzyme, Kinase-Glo Plus ATP luminescence, 45 min; Potency, µM (series often up to 76.8 µM), for inactives: at the highest dose activity, negative = inhibition, usual class: inhibitors; 410,000 compounds, 0.12% hits; AID 624173; further: potency means the concentration at half of the fitted maximal effect; on the % scale 0 is the no-effect control and ±100 the full control effect; nearly all actives have a fitted effect of over 50% in size
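Assay buffer: 50 mM TEA pH 7.2, 100 mM KCl, 10 mM MgCl2, 0.05% BSA, 0.01% Tween-20. Pyruvate kinase from T. brucei plus substrate met compound, then ADP (130 uM final). Luminescence was read post 45 min RT.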
LmPK inhibitor: blocks Leishmania mexicana pyruvate kinase activity; Potency, µM (series often up to 57.5 µM), for the others: top-dose activity change, negative = inhibition, usual class: inhibitors; 290,000 compounds, 0.37% hits; AID 1721; Q27686; purified LmPK, Kinase-Glo ATP luminescence, 1 h; further: potency means the concentration at half of the fitted maximal effect; on the % scale 0 is the no-effect control and ±100 the full control effect
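0.1 nM LmPK, 0.5 mM PEP, 0.1 mM ADP; 50 mM imidazole pH 7.2, 7 mM MgCl2, 50 mM KCl; 1 h RT. Kinase-Glo luminescence readout, normalized to no-enzyme (full inhibition) and uninhibited wells.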
Shiga inhibitor: Shiga toxin inhibition; 290,000 compounds, 9.2% hits; Vero cells, Shiga toxin protein synthesis inhibition reporter; inhibition, % at 38.7 µM; in the data active means inhibition mostly above about 28%, no sharp cut-off; inactive means mostly below about 43%; further: 0% is about no effect
CHX counter: affects cycloheximide protein synthesis inhibition readout, counter-screen. AID 2314. cell reporter, cycloheximide protein synthesis inhibition counterscreen. 300,000 compounds, 12% hits. max response, %; in the data active means max response mostly above about 13%, no sharp cut-off; inactive means mostly below about 14%; further: read at 38.3 µM for the half of the compounds with a filed dose; 0% is about no effect
Giardia FBPA inh-1: Giardia lamblia aldolase inhibition; A8B2U2; purified Giardia FBPA; Potency, µM (highest dose often 59.6 µM), for inactives: top-dose activity, negative = inhibition, most hits filed as inhibitors; 290,000 compounds, 0.71% hits; AID 2451; further: potency means the concentration at half of the fitted maximal effect; on the % scale 0 is the no-effect control and ±100 the full control effect; nearly all actives have a fitted effect of over 55% in size
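40 nM FBPA preincubated 10 min at RT with compound (up to 57.5 uM final), then substrate plus GAPDH/TPI/NAD/arsenate coupling and diaphorase/resazurin added. Fluorescence read after 20 min at RT, 525/598 nm.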
RE007 growth inh: less growth of the S. pombe RE007 Vpr strain. S. pombe RE007 Vpr strain, BacTiter-Glo ATP luminescence, 24 h. Potency, µM (doses to about 92.2 µM), without a hit: at the highest dose activity change, negative = less growth, usual class: inhibitors. 360,000 compounds, 0.21% hits; active means well fitted falling curve with a large enough effect; inconclusive means small, poorly fitted or top-dose-only effect; inactive means no such curve, though single readings can be large or run the other way; further: potency means the concentration at half of the fitted maximal effect; on the % scale 0 is the no-effect control and ±100 the full control effect; nearly all actives have a fitted effect of over 50% in size
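Fission yeast RE007 carrying one integrated HIV-1 vpr copy, seeded at OD 0.01 in PMG+AL medium with 23 nL pinned compound. Grown 24 h at 30 degrees; viability read by BacTiter-Glo luminescence after 5 min.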
Giardia growth: Giardia lamblia growth inhibition. shares compounds with Giardia FBPA inh-1. Giardia lamblia trophozoite growth inhibition. Potency, µM (doses to about 57.5 µM), for inactives: at the top dose activity change, negative = inhibition, hits mostly inhibitors. 1,500 compounds, 5% hits. AID 2785;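 further: potency means the concentration at half of the fitted maximal effect; trophozoites exposed to compound for 48 h at 37 °C; on the % scale 0 is the no-effect control and ±100 the full control effect; nearly all actives have a fitted effect of over 70% in size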
Mammalian tox: mammalian cytotoxicity of Giardia aldolase inhibitor hits | shares compounds with Giardia FBPA inh-1 | mammalian cell viability counter-screen, qHTS | Potency, µM (titrated, usually from 57.5 µM), without a hit: top-dose viability change, negative = toxicity, usual class: inhibitors | 1,500 compounds, 4% hits | AID 2786;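 further: Chinese hamster ovary cells used as mammalian cytotoxicity surrogate; viability measured as cellular ATP by luminescence; potency means the concentration at half of the fitted maximal effect; compound exposure lasted 48 h before reading; on the % scale 0 is the no-effect control and ±100 the full control effect; nearly all actives have a fitted effect of over 60% in size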
Giardia FBPA inh-2: confirmation of Giardia fructose-bisphosphate aldolase inhibitors; shares compounds with Giardia FBPA inh-1; purified Giardia aldolase enzyme activity, qHTS; Potency, µM (top dose mostly 57.5 µM), without a hit: top-dose activity change, negative = inhibition, usual class: inhibitors; 1,500 compounds, 5% hits; AID 2787; further: potency means the concentration at half of the fitted maximal effect; on the % scale 0 is the no-effect control and ±100 the full control effect; nearly all actives have a fitted effect of over 45% in size
Rabbit FBPA inh: selectivity test for Giardia aldolase inhibitors: rabbit aldolase. AID 2794. shares compounds with Giardia FBPA inh-1. 1,500 compounds, 4% hits. Potency, µM (series often up to 57.5 µM), inactives show at the top dose activity, negative = inhibition, hits mostly inhibitors. Rabbit muscle FBPA enzyme inhibition, selectivity counter-screen; further: potency means the concentration at half of the fitted maximal effect; on the % scale 0 is the no-effect control and ±100 the full control effect; nearly all actives have a fitted effect of over 60% in size
Target sequence (P00883 whole entry, looked up): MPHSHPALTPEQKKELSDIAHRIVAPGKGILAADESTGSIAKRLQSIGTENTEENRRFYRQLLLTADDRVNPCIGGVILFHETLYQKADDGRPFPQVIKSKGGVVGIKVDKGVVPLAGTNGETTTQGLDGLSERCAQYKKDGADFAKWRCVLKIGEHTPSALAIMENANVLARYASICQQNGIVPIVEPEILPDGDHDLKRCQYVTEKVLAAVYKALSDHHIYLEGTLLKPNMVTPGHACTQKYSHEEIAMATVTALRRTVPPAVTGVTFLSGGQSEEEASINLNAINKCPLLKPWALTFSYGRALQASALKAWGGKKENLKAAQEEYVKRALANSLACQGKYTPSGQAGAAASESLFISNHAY
GAPDH counter: counter-screen for Giardia aldolase inhibitors: GAPDH coupling enzyme; shares compounds with Giardia FBPA inh-1; GAPDH coupling enzyme counterscreen, biochemical, qHTS; Potency, µM (highest dose often 57.5 µM), for the others: at the highest dose activity change, negative = inhibition, actives largely listed as inhibitors; 1,500 compounds, 6% hits; AID 2795; further: potency means the concentration at half of the fitted maximal effect; on the % scale 0 is the no-effect control and ±100 the full control effect; nearly all actives have a fitted effect of over 55% in size
* hit, by the source's call; u = inconclusive; x = no result shown; [ ] = dose if it differs, or a comment. Only a selection was taken, and hits are over-represented in it overall. Unless noted, the call rests on the fitted dose curve; in most records, active means well fitted curve in the direction sought with a large enough effect; inconclusive means small, poorly fitted or top-dose-only effect, or another doubt; inactive means no such curve, though single readings can be large; an effect the other way counts as inactive or inconclusive.

SMILES	Tb PYK inh	LmPK inhibitor	Shiga inhibitor	CHX counter	Giardia FBPA inh-1	RE007 growth inh	Giardia growth	Mammalian tox	Giardia FBPA inh-2	Rabbit FBPA inh	GAPDH counter
O=C(Oc1nsnc1N1CCOCC1)N(c1ccccc1)c1ccccc1	3%	9%	7	11	5%	2%	x	x	x	x	x
CCOC(=O)/C(C#N)=N/Nc1c(C)n(C)n(-c2ccccc2)c1=O	-2%	-2%	15	-6	16µM*	6%	-5%[10.4 µM]	-1%	0%	-4%	-3%
COc1ccc(CNc2nc(NC(C)=O)nn2-c2ccccc2)cc1	-4%	1%	-2	-2	4%	6%	x	x	x	x	x
C/C(=N\NC(=O)c1ccc(Cl)c(Cl)c1)c1ccccn1	0%	-4%	5	8	u	u	-3%[38.3 µM]	2.9µM*	1%	-4%	1%
CCOC(=O)Cc1csc(NC(=S)NC(=O)c2cc(OC)c(OC)c(OC)c2)n1	0%	3%	-6	-4	20µM*	22%	-27%	-7%	-11%	-3%	2%
CCCCN(CC)Cc1ccc(CNC(=S)Nc2c(C)cc(C)cc2C)o1	-9%	-1%	-8	9	13µM*	-3%	26%	-14%	-10%	2%	5%
CCOC(=O)c1cnc(-c2ccccc2O)nc1Cl	-4%	-14%	70*	36*	20µM*	-5%	u	1%	u	u	u
CCOC(=O)Cc1csc(NC(=O)COc2ccc(OC)cc2)n1	2%	3%	21	-3	3%	-6%	x	x	x	x	x
CC(C)OCc1cc(CN2CCN(c3cccc(C(F)(F)F)c3)CC2)c(O)c2ncccc12	0%	x	x	x	x	x	x	x	x	x	x
C/C(=N\NC(=O)c1ccc(Cl)c(Cl)c1)c1ccc(Br)s1	3%	0%	-2	-1	3%	2%	x	x	x	x	x
O=[N+]([O-])c1cc(CN2CCN(c3cccc(C(F)(F)F)c3)CC2)c2cccnc2c1O	-6%	2%[11.5 µM]	-12	-7	16µM*	-8%	-17%	-28%	-10%	-19%	-21%
COC(=O)Oc1nsnc1N1CCOCC1	-39%	-3%	-2	-2	14µM*	-11%	-28%	10%	-13%	u	u
CC1CCC2C(=O)N3C(CCC(C)[C@@H]3c3ccc(-c4ccco4)cc3)C(=O)N2C1c1cccc(N2CCCC2=O)c1 (some centres not stated)	x	x	x	x	-7%[12.9 µM]	x	x	x	x	x	x
O[N+]1=CC=CCC1=S.On1ccccc1=S.[Zn]	x	x	x	x	0.5µM*	x	10µM*	2.8µM*	u	u	u
CCOC(=O)Cc1csc(NC(=S)NC(=O)c2ccccc2C)n1	-4%	-5%	-7	1	u	-8%	x	x	x	x	x
CCOC(=O)Cc1csc(NC(=S)NC(=O)c2ccc(F)cc2)n1	-6%	-7%	-3	8	7.9µM*	u	-27%	-4%	12%	7%	9%
C=C1C(=O)[C@]23[C@H](O)[C@H]1CC[C@H]2[C@@]12COC3(O)[C@H](O)[C@@H]1C(C)(C)CC[C@@H]2O	x	x	-15	-5	11%	x	x	x	x	x	x
